Results on 5 molecules are retold here after PubChem BioAssay.

The structures appear in SMILES notation. Activity calls are given as the source filed them.

A short description of assay [1]: small molecules captured by biotinylated probe aFSTL3 – biochemical, small-molecule microarray, fluorescence 635/667, stem cell growth factor project, primary screen (AID 1064).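 Also: measures binding of the biotinylated anti-FSTL3 antibody to printed compounds.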 The conditions noted are these: higher = more signal.
A short description of assay [2]: binders from COS7 lysate, DM2A8 probe, primary screen, torsin A project, cell lysate, small-molecule microarray, fluorescence 635/667 (AID 1065). The conditions noted are these: higher = more signal, COS7 lysate expressing mutant human TOR1A.
Assay [3] can be described thus: small molecules captured by biotinylated probe aFGF2 – biochemical, small-molecule microarray, fluorescence 635/667, stem cell growth factor project, primary screen (AID 1067).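 Also: measures binding of biotinylated aFGF2 protein to printed compounds on slides; z-score merges feature fluorescence and signal-to-noise across triplicate slides.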 The conditions noted are these: higher = more signal.
A short description of assay [4]: small molecules captured by biotinylated probe aFGF10 – biochemical, small-molecule microarray, fluorescence 635/667, stem cell growth factor project, primary screen (AID 1071).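 Also: score merges 667 nm spot intensity and signal to noise from triplicate slides.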 The conditions noted are these: higher = more signal.
For assay [5], the target named is Neurogenic locus notch homolog protein 2 (Homo sapiens) (UniProt Q04721). Put plainly: small molecules binding Notch2 protein – biochemical, small-molecule microarray, 635 nm fluorescence, stem cell growth factors, primary screen (AID 1073). The conditions noted are these: higher = more signal.
Assay [6] concerns the target Pro-neuregulin-1, membrane-bound isoform (Homo sapiens) (UniProt Q02297). Put plainly: small molecules binding neuregulin-1 protein – biochemical, small-molecule microarray, fluorescence 635/667, psychiatric disease protein project, primary screen (AID 1075).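 Also: score combines 667 nm spot fluorescence with signal to noise.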 To be noted: NRG1 binding, 635 nm fluorescence, higher = more signal.
Assay [7] has as its system Neuregulin-1 EGF-like domain. In words: small molecules binding NRG1 EGF domain – biochemical, small-molecule microarray, 635 nm fluorescence, primary screen (AID 1081).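 Also: binding of the protein to compounds printed on small-molecule microarray slides.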 To be noted: higher = more signal.
A short description of assay [8]: FRG1 expression reporter modulators in myotubes – cell-based, C2C12 myotubes, firefly/Renilla luciferase, luminescence, FRG1 inhibition for FSHD, primary screen (AID 1084). To be noted: FRG1 promoter luciferase, higher = more signal, called active from +8 up or from −8 down.
Assay [9] in a line: small molecules captured by biotinylated probe aFST – biochemical, small-molecule microarray, fluorescence 635/667, stem cell growth factor project, primary screen (AID 1086).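 Also: score merges 667 nm fluorescence with signal-to-noise of each printed compound spot.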 To be noted: higher = more signal.
A short description of assay [10]: binders of probe aHhip on microarray, primary screen, stem cell growth factor project, biochemical, small-molecule microarray, fluorescence 635/667 (AID 1087).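 Also: score merges spot fluorescence at 667nm with spot signal to noise ratio.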 To be noted: higher = more signal.
For assay [11], the system named is PRMT1 (protein arginine N-methyltransferase 1). In words: small molecules binding arginine methyltransferase PRMT1 – biochemical, small-molecule microarray, 635 nm fluorescence, primary screen (AID 1088).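 Also: binding of Prmt1 protein to compounds spotted on small-molecule microarray slides.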 To be noted: higher = more signal.
Assay [12] in a line: growth effects on S. cerevisiae YJM789 – YJM789 clinical isolate, OD600, 24 h, basal, primary screen (AID 1089).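 Also: growth of clinical yeast isolate S. cerevisiae YJM 789 seeded 1000 cells per well; test concentration not given here.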 To be noted: higher = more signal, called active from +8 up or from −8 down.
The nature of assay [13]: S. pombe growth modifiers, basal conditions – strain 972, OD600, 24 h, no modulator, primary screen (AID 1090).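 Also: basal condition with compound alone and no growth modifier present; test concentration not given here.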 The conditions noted are these: S. pombe 972 growth, higher = more signal, called active from +8 up or from −8 down.
Assay [14] can be described thus: budding yeast growth modifiers under rapamycin – strain BY4716, OD600, 96 h, primary screen (AID 1091). Also: test concentration not given here. To be noted: S. cerevisiae BY4716 + rapamycin, higher = more signal, called active from +8 up or from −8 down.
The target of assay [15] is Torsin-1A-interacting protein 2 (Homo sapiens) (UniProt Q8NFQ8). Put plainly: small molecules binding lysate-expressed LULL1 – cell lysate, human LULL1 lysate, 635/667 nm fluorescence, primary screen (AID 1092).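 Also: probe is lysate of COS7 cells overexpressing human LULL1; score merges per-feature 667 nm fluorescence with signal-to-noise.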 The conditions noted are these: small-molecule microarray, hLULL1 lysate binding, 635 nm fluorescence; higher = more signal.
Assay [16] is described as follows: optical density change of DRC41 E. coli – strain DRC41, OD650, 24 h, E. coli filamentation project, primary screen (AID 1093).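 Also: MC1000 strain lacking acrAB efflux and sulA so SOS filamentation is blocked; test concentration not given here.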 To be noted: E. coli DRC41 growth, higher = more signal, called active from +8 up or from −8 down.
A short description of assay [17]: probe aLefty2 binding to arrayed compounds – biochemical, biotinylated probe, 635/667 nm fluorescence, primary screen (AID 1094).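 Also: score merges spot fluorescence near 667 nm with spot signal-to-noise ratio.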 The conditions noted are these: small-molecule microarray, higher = more signal.
Assay [18] relates to Noggin (protein binding on small-molecule microarray). In words: small molecules binding Noggin protein – biochemical, 635/667 nm fluorescence, primary screen (AID 1095).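 Also: score merges 667 nm feature fluorescence with signal to noise over triplicate slides.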 The conditions noted are these: 635 nm fluorescence, higher = more signal.
In assay [19] the target is Neurogenic locus notch homolog protein 3 (Homo sapiens) (UniProt Q9UM47). In words: small molecules binding NOTCH3 protein – biochemical, 635/667 nm fluorescence, primary screen (AID 1096). To be noted: small-molecule microarray, 635 nm fluorescence, higher = more signal.
Assay [20] in a line: probe aEGFR binding to arrayed compounds – biochemical, biotinylated probe, 635/667 nm fluorescence, primary screen (AID 1097).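 Also: probe is a biotinylated anti-EGFR antibody binding compounds printed on slides; score combines fluorescence near 667 nm and signal to noise of each spot.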 The conditions noted are these: small-molecule microarray, higher = more signal.

Neurogenic locus notch homolog protein 2 (Homo sapiens), sequence (Q04721 whole entry, looked up, canonical isoform): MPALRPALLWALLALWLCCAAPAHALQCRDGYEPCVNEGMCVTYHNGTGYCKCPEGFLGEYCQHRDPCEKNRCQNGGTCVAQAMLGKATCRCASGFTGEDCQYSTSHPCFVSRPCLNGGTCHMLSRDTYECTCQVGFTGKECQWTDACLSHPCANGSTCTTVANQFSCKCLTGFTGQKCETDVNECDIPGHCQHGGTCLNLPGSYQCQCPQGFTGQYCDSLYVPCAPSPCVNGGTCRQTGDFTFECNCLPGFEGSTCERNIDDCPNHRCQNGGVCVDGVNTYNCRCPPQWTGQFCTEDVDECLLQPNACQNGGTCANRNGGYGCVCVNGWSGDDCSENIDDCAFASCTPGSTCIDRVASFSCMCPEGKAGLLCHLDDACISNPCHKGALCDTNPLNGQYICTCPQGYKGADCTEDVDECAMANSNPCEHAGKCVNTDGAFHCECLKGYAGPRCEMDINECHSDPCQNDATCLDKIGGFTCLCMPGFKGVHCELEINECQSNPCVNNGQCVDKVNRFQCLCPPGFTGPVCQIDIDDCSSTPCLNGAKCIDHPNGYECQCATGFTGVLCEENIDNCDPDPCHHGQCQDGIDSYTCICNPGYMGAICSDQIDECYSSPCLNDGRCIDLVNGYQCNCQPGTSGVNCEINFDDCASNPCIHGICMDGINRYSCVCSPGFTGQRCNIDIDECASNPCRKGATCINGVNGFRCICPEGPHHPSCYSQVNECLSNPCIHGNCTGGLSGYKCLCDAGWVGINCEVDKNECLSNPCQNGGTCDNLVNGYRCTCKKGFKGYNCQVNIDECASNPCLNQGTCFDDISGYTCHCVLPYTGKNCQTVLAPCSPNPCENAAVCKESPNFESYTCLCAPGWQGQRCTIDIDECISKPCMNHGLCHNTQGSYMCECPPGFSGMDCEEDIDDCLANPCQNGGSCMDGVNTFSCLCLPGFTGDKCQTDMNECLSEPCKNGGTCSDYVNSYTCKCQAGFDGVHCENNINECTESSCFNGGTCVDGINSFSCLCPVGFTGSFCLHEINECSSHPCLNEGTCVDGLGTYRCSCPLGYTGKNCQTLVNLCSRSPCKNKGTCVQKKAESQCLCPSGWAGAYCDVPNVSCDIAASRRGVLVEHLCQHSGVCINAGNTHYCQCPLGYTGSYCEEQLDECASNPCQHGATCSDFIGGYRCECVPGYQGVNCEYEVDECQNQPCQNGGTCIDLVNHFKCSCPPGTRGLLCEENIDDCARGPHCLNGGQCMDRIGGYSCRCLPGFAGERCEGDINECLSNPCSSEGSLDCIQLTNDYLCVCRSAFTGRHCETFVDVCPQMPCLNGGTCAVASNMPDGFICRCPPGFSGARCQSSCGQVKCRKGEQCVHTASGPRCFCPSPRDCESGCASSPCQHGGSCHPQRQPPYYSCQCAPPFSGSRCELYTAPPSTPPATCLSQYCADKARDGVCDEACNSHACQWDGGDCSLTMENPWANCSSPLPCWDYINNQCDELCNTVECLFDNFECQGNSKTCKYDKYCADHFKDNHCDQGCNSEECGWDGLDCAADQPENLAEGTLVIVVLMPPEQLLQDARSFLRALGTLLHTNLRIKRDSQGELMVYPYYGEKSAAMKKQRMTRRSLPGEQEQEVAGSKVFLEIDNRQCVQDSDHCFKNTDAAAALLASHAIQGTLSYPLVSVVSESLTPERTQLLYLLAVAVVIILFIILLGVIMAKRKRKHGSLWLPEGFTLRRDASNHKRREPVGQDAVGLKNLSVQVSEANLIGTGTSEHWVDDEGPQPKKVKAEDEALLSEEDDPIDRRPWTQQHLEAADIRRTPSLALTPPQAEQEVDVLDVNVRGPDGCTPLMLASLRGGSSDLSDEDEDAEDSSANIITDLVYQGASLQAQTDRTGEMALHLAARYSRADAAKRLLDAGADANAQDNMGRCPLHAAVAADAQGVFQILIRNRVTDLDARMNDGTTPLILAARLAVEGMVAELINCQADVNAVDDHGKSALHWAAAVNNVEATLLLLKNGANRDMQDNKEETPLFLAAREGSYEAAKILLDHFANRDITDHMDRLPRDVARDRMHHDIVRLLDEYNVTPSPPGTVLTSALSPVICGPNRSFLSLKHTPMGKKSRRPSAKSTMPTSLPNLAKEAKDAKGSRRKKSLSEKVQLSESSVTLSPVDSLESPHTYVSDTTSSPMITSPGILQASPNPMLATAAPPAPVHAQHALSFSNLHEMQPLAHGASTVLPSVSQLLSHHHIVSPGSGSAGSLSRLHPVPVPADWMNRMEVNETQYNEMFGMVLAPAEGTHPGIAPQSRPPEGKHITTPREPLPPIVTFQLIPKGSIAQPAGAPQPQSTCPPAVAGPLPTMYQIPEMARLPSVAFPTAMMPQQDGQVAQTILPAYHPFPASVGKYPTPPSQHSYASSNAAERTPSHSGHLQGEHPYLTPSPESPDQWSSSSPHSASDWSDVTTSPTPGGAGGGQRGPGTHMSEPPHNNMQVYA
Neurogenic locus notch homolog protein 3 (Homo sapiens), sequence (Q9UM47 whole entry, looked up): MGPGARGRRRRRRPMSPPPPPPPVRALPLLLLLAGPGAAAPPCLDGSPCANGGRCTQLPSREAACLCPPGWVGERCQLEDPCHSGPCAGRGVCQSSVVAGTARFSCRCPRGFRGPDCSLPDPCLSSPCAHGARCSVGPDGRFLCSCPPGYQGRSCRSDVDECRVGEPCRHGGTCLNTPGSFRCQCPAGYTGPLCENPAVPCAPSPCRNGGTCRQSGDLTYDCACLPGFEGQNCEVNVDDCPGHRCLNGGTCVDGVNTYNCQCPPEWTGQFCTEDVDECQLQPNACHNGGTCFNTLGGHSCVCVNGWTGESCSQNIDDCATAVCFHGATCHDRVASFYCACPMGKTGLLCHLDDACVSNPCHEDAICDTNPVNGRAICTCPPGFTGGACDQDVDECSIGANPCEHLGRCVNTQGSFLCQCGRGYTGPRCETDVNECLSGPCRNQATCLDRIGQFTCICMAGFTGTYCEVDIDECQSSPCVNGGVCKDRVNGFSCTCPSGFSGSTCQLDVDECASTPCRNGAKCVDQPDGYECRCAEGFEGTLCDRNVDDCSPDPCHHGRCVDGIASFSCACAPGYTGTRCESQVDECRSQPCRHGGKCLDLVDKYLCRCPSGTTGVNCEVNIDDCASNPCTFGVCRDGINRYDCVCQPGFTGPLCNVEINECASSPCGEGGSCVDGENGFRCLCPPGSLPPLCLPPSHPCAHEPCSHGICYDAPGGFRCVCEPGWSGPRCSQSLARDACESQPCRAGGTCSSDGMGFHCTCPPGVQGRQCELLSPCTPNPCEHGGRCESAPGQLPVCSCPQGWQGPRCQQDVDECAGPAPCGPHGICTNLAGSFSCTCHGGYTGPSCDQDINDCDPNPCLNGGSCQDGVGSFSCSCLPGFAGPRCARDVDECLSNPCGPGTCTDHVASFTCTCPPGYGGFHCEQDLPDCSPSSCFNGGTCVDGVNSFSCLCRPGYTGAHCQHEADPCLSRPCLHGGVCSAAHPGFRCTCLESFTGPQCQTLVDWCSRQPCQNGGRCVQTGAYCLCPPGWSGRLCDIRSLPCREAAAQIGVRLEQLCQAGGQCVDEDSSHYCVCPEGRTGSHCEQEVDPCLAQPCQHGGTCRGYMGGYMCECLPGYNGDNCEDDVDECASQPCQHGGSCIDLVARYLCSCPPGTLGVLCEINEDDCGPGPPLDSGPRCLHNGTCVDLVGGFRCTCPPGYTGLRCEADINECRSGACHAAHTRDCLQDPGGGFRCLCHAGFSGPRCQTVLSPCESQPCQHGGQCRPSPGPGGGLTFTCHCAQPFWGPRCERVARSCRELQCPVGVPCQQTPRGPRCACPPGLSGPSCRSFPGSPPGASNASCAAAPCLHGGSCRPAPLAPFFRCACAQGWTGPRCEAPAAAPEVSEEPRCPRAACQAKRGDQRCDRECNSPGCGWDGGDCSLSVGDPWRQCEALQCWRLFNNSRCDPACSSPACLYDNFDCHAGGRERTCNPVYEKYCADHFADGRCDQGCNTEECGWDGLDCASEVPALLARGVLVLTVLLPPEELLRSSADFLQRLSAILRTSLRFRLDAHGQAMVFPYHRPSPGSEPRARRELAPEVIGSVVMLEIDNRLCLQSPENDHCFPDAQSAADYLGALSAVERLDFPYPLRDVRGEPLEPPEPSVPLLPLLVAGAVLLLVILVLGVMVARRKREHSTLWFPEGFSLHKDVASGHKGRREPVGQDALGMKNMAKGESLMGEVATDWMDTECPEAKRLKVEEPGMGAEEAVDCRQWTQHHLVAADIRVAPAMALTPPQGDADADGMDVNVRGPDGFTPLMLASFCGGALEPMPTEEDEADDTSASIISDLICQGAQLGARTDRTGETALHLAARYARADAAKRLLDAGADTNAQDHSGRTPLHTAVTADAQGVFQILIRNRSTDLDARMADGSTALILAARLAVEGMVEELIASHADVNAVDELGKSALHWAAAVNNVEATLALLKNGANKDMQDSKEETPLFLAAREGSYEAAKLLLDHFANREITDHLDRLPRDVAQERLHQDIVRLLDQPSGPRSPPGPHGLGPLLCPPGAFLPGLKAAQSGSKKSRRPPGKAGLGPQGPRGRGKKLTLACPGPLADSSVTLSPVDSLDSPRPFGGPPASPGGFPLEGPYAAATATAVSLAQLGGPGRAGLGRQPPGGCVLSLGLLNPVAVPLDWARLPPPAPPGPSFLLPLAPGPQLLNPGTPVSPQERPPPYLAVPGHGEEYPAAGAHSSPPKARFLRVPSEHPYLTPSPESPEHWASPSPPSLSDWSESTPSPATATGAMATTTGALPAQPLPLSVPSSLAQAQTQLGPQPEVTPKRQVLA

`C=CC1(C(=O)OC)CC=C(C(=O)OC)CC1` (stereo not given): the composite z-score in assay [1] was -0.219; in [2], 0.191; in [3], -0.0226; in assay [4], 1.17; in assay [5] it was 1.12; in [6] it was 1.73. The composite z-score in assay [7] was 1.12; in assay [9] it was 0.0908; in assay [10] it was 0.0623; in [11], 0.911; in assay [15], 0.531; in assay [17], -0.0449. Also, the composite z-score is 0.533 in assay [18], 0.57 in [19] and 0.0413 in assay [20]. Moreover, the z-score was -0.941 (inactive) in assay [8]; -1.64 (inactive) in assay [12]; 0.358 (inactive) in assay [13]; -0.624 (inactive) in assay [14]; -0.487 (inactive) in assay [16].

Regarding `COc1ccc(CCNC(=O)[C@@]2(Sc3ccc(C)cc3)CC(=O)N(C3Cc4ccccc4C3)[C@@H]2c2ccc(CO)cc2I)cc1`, the composite z-score is 0.538 in assay [1]; 0.0778 in assay [2]; -0.0558 in assay [3]; -0.183 in [4]; -0.813 in [5]; 1.54 in assay [6]. For the same molecule, the composite z-score in assay [7] is 0.948; in assay [9], 0.0627; in assay [10], 0.0854; in [11], 0.789; in [15], 1.99; in assay [17] it was 0.119. The composite z-score was -1.37 in [18], -0.0239 in assay [19] and -0.172 in [20]. Moreover, the z-score in assay [8] was -0.518 (inactive); in assay [12], 0.534 (inactive); in assay [13], -2.75 (inactive); in assay [14] it was 3.02 (inactive); in [16], 0.171 (inactive).

On to `O=C(CS)NCCCCCCNC(=O)[C@@H]1C[C@@H]2C(=O)N[C@@H](Cc3ccccc3)C(=O)N2[C@@H]1c1cccc(OCCO)c1`, for which the composite z-score in assay [1] amounted to 0.0549; in assay [2], 0.94; in [3], 0.0589; in assay [4], 0.956; in assay [5], 1.08; in [6] it was 0.659. Further, the composite z-score in assay [7] is 1.23; in assay [9] it was 0.616; in [10], -0.0994; in [11], 1.54; in assay [15], 2.92; in [17], 0.0747. Also, the composite z-score in assay [18] amounted to 0.988; in assay [19], 1.04; in assay [20], 0.122. In addition, the z-score is 3.09 (inactive) in assay [8]; -0.485 (inactive) in assay [12]; 0.279 (inactive) in assay [13]; 0.211 (inactive) in assay [14]; -1.21 (inactive) in assay [16].

As for `Cc1ccc(S[C@]2(C(=O)NCCCN(C)C)CC(=O)N(Cc3ccccc3C(F)(F)F)[C@@H]2c2ccc(CO)cc2)cc1`, the composite z-score in [1] was 0.678; in assay [2], -0.554; in assay [3] it was -0.138; in assay [4] it was -0.572; in assay [5], -1.37; in [6], 0.907. The composite z-score in assay [7] was -1.08; in [9], 0.0539; in assay [10], -0.0994; in [11], 0.486; in assay [15], 1.91; in assay [17], 0.0446. Moreover, the composite z-score was -0.858 in [18], -1.3 in assay [19] and -0.227 in [20]. Further, the z-score in assay [8] was -1.31 (inactive); in [12], -0.339 (inactive); in assay [13], -0.543 (inactive); in assay [14], -0.914 (inactive); in assay [16], 0.783 (inactive).

Regarding `CC(C)C(=C=CC[C@H](O)c1ccc(OCCO)cc1)CCO`, the composite z-score was -0.0762 in assay [1]; 0.887 in assay [2]; -0.1 in assay [3]; 0.904 in [4]; 0.255 in [5]; 1.69 in assay [6]. The composite z-score was 0.895 in assay [7]; 0.326 in assay [9]; -0.0994 in assay [10]; 1.55 in [11]; 2.22 in assay [15]; -0.0113 in assay [17]. Also, the values for the composite z-score in assay [18], in [19] and in assay [20] were 1.37, -0.0409 and -0.12, respectively. Moreover, the z-score is 0.305 (inactive) in [8]; -1.83 (inactive) in assay [12]; -1.27 (inactive) in assay [13]; -0.768 (inactive) in [14]; -0.327 (inactive) in assay [16].
